The panel holds about 83,000 compounds, 20% with a hit somewhere; the sample as a whole holds those more often.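 Step 1: grow cells in 96-well plates. Step 2: add test compound at a single concentration. Step 3: incubate 48 h. Step 4: record percent growth.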 The source made the active and inactive calls. How the source made its calls: active means growth percent below 10; inactive means the rest.
What was measured:
Test in all cases: NCI-60 one-dose screen, 48 h (100 = growth as untreated, 0 = no growth, -100 = all killed)
[1] = tested on: HCT-15 colon; conditions: 10 µM unless noted
[2] = tested on: HT29 colon; conditions: 10 µM unless noted
[3] = tested on: SNB-19 CNS; conditions: 10 µM unless noted
[4] = tested on: PC-3 prostate; conditions: 10 µM unless noted
[5] = tested on: SK-MEL-5 melanoma; conditions: 10 µM unless noted
[6] = tested on: LOX IMVI melanoma; conditions: 10 µM
[7] = tested on: SK-MEL-28 melanoma; conditions: 10 µM unless noted
[8] = tested on: SK-MEL-2 melanoma; conditions: 10 µM unless noted
[9] = tested on: EKVX NSCLC; conditions: 10 µM unless noted
[10] = tested on: SN12C renal; conditions: 10 µM unless noted
[11] = tested on: UO-31 renal; conditions: 10 µM unless noted
[12] = tested on: TK-10 renal; conditions: 10 µM unless noted
[13] = tested on: ACHN renal; conditions: 10 µM unless noted
[14] = tested on: CAKI-1 renal; conditions: 10 µM unless noted
[15] = tested on: A498 renal; conditions: 10 µM unless noted
[16] = tested on: CCRF-CEM leukemia; conditions: 10 µM unless noted
[17] = tested on: MOLT-4 leukemia; conditions: 10 µM unless noted
[18] = tested on: SNB-75 CNS; conditions: 10 µM unless noted
[19] = tested on: U251 CNS; conditions: 10 µM unless noted
[20] = tested on: UACC-62 melanoma; conditions: 10 µM unless noted

Measured: growth

O=C1c2ccccc2C(=O)c2c(O)c(Cl)cc(O)c21
inactive: [1] 81.9% | [2] 39% | [3] 93.1% | [4] 77% | [5] 108% | [6] 50.9% | [7] 103% | [8] 124% | [9] 98.3% | [10] 96.5% | [11] 79.8% | [12] 89.4% | [13] 92.1% | [14] 95.1% | [15] 91% | [16] 64.3% | [17] 75.9%

CC(=O)Nc1ccc(C(=O)CCl)cc1
inactive: [18] 84.3% | [3] 82.5% | [19] 86.3% | [4] 92.9% | [5] 107% | [20] 81.3% | [7] 69.6% | [8] 96.6% | [10] 90.6% | [14] 38.6% | [15] 99.8% | [17] 73.6%
active: [1] 6.54% | [6] -53.6% | [13] -58% | [16] -49.9%

S=C(S)OCN1CCOCC1
inactive: [1] 91.3% | [2] 19.7% | [19] 40.9% | [5] 101% | [6] 63.4% | [9] 97.4% | [10] 103% | [11] 75.9% | [12] 97.9% | [13] 100% | [14] 92.6% | [15] 70.6% | [16] 59% | [17] 92.5%

O=C(OC12CC3CC(CC(C3)C1)C2)c1ccc(NCc2cc(O)ccc2O)cc1
active: [1] -41.9% | [2] -19% | [3] 5.17% | [5] -95.9% | [20] -73.4% | [6] -68.7% | [8] -19.9% | [9] -67.9% | [10] -3.25% | [11] -100% | [12] -95.9% | [13] -89.7% | [14] -92.5% | [16] -23.7% | [17] -19.5%

CC(C)N=C(N)/N=C(\N)Nc1ccc2ccc3ccccc3c2c1
active: [1] -91.5% | [2] -84.4% | [3] -92.6% | [5] -98.1% | [20] -75.6% | [7] -78.2% | [8] -81.8% | [9] -91.2% | [10] -84.6% | [11] -58.4% | [12] -89.6% | [13] -89.2% | [14] -81.1% | [15] -73.7% | [17] -3.58%
inactive: [16] 12.3%

O=C(c1ccccc1)c1cc2ccccc2oc1=O
inactive: [1] 108% | [18] 71.8% | [3] 97.4% | [19] 90.2% | [4] 72.3% | [20] 93.4% | [6] 89.8% | [7] 119% | [8] 126% | [9] 95.5% | [10] 89.4% | [11] 59.3% | [12] 130% | [13] 101% | [14] 98.7% | [15] 117% | [16] 101% | [17] 105%

CC(=O)C1Cc2ccccc2C1=O (stereo unspecified)
inactive: [1] 108% | [2] 104% | [19] 103% | [4] 94.7% | [5] 103% | [6] 94.4% | [7] 115% | [8] 124% | [9] 80.6% | [10] 98% | [11] 79.5% | [12] 142% | [13] 97.6% | [14] 82.6% | [15] 110% | [16] 125% | [17] 115%

S=C(SSC(=S)N1CCOCC1)N1CCOCC1
inactive: [1] 91.2% | [18] 104% | [3] 111% | [19] 58.1% | [4] 77.6% | [5] 73.2% | [20] 68.7% | [6] 78.9% | [7] 106% | [10] 99.7% | [11] 76.9% | [12] 95.7% | [13] 98.3% | [14] 79.1% | [15] 90.6% | [16] 21.9% | [17] 93.6%

Cc1cc(=O)oc2cc(O)cc(O)c12
inactive: [1] 108% | [18] 98.2% | [3] 104% | [19] 107% | [4] 100% | [5] 99.5% | [6] 97.9% | [7] 101% | [8] 107% | [9] 99.3% | [12] 97.8% | [13] 102% | [14] 94.6% | [15] 117% | [16] 107% | [17] 99.8%

CCC(=O)c1cc([N+](=O)[O-])c(Br)s1
inactive: [1] 61% | [2] 41.6% | [3] 99.8% | [19] 93.4% | [5] 98.9% | [20] 105% | [7] 110% | [8] 106% | [11] 74.7% | [12] 96.6% | [14] 95.8% | [15] 87% | [17] 33.9%
active: [6] -41.2% | [16] 1.7%

CSc1nc(C)c(C(=O)CCN2CCN(c3ccccn3)CC2)s1
inactive: [1] 97.3% | [2] 102% | [3] 96.1% | [4] 94.3% | [5] 101% | [20] 98.7% | [7] 106% | [10] 97.6% | [11] 82.9% | [12] 118% | [13] 101% | [14] 100% | [15] 88.4%

CCCCCCCCCCCC[n+]1ccccc1 (tested in a mixture with another compound)
active: [2] -30.1% | [3] -10.2% | [4] -61.8% | [5] -98.5% | [20] -62.3% | [6] -58.3% | [7] -19.1% | [8] -83.5% | [9] -20.5% | [10] -15.9% | [11] 1.25% | [12] -47.5% | [16] -2.6% | [17] -30.6%
inactive: [1] 38.5% | [13] 22.2% | [15] 42%

CCN1CCCC(Nc2cc(C)nc(/N=C(/N)Nc3ccc(Cl)c(Cl)c3)n2)C1 (stereo unspecified)
inactive: [9] 31.4%
active: [1] -37.2% | [2] -46.9% | [3] -17.5% | [4] 7.05% | [5] -97.6% | [20] -80.7% | [6] -61.5% | [7] -87.8% | [8] -72.7% | [10] 1.64% | [12] -88.6% | [13] -25.1% | [14] -40.6% | [15] -49.1% | [16] -16.4% | [17] -35.4%

c1ccc(-c2cc3cc4ccccc4cn3c2)cc1
inactive: [1] 100% | [18] 89.9% | [3] 92.3% | [19] 82.4% | [4] 78.9% | [5] 80.6% | [6] 86% | [7] 98.5% | [8] 90.1% | [9] 85.3% | [10] 87.6% | [11] 60.9% | [12] 101% | [13] 89.6% | [14] 84.7% | [15] 96.3% | [16] 90.2% | [17] 83.2%

CCCCCCCCCCCCCCCCCC[S+](C)CC (stereo unspecified)
inactive: [1] 38.8% | [4] 36.3% | [20] 19.3% | [7] 48.6% | [8] 48.1% | [9] 91.7% | [10] 25.7% | [13] 16.2% | [14] 66.5% | [15] 63.2% | [16] 14.6%
active: [18] -25.1% | [3] 8.74% | [19] -57.5% | [5] -99.1% | [6] -51.6% | [12] 9.52% | [17] -4.95%

N=C1C=C(N)C(=O)c2ccccc21
active: [1] -74.6% | [18] -99.1% | [3] -98.7% | [19] -72.1% | [4] -7.01% | [5] -96% | [20] -95.8% | [6] -100% | [7] -96.5% | [8] -53.6% | [10] -66.9% | [11] -86.3% | [12] -67.5% | [13] -81.6% | [14] -47.7% | [16] 3.15% | [17] -25%

CN(C)c1ccc(C(=C2C=CC(=[N+](C)C)C=C2)c2ccc(N(C)C)cc2)cc1
active: [1] -19.3% | [18] -49.7% | [3] -75.5% | [19] -87.9% | [4] -31.3% | [5] -98.8% | [20] -54% | [6] -70.2% | [7] -79.6% | [8] -57.8% | [9] -44% | [10] -67% | [11] -97.9% | [13] -95.9% | [14] -27.5% | [15] -91% | [16] -16.6% | [17] -11.4%

Cc1ccc2c(c1)sc(-c1ccc(N(C)C)cc1)[n+]2C
inactive: [1] 68.7% | [3] 16.1% | [7] 30.8% | [12] 14.8% | [13] 63.6% | [14] 72.3% | [16] 10.7%
active: [2] 4.16% | [19] -2.09% | [20] 8.89% | [6] 1.78% | [8] 0.0539% | [10] 3.59% | [15] -6.25% | [17] -42.4%

COc1ccc2c(c1OC)OCC(CN(C)C)C2=O (stereo unspecified)
inactive: [2] 73.3% | [19] 103% | [4] 98.3% | [5] 101% | [20] 95.9% | [6] 87% | [8] 112% | [9] 99.4% | [10] 98.5% | [12] 90.7% | [13] 54.2% | [14] 94.4% | [15] 104% | [16] 60% | [17] 61.1%
active: [1] -58.5% | [11] -72.5%

Reference: PubChem BioAssay (NCI)
